Shown are actives, neighbours in structure and some others; about 4.8% of the full set was active somewhere.
ALR inh: human ALR oxidase inhibition via reduced H2O2; purified ALR, DTT oxidation, H2O2 HRP-luminol luminescence; inhibition, % (test concentration not listed); 3.8% of 290,000 active;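 active = mean replicate inhibition above about 79%, with every replicate also reaching it, limit read from the data; inconclusive = only one of the two criteria met; inactive = mean below limit and not every replicate reaching it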
Target sequence (P55789 whole entry, looked up): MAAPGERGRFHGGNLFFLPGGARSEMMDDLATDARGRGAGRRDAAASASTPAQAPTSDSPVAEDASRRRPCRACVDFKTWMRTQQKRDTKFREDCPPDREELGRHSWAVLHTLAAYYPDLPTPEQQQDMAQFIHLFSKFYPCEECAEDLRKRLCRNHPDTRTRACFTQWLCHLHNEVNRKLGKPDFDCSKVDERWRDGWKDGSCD
AI-2 QS mod: modulators of Vibrio harveyi AI-2 quorum sensing system | Vibrio harveyi JMH597 AI-2 luminescence/OD600 ratio, 9 h; active compounds read low; strain lacks LuxN and CqsS sensors; 0 = neutral-control median | AID 2094 | 0.4% of 300,000 active | activity change, % at 7.5 µM; in the data active = activity change below about -75%, passing the limit was not always enough; inconclusive = no clear call, values can overlap the other calls;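 also: luminescence divided by OD600 gain over 9 h not by final OD600 alone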
HIF activator: HIF pathway transcriptional activation; U2OS HRE-luciferase reporter, luminescence; normalized: DMSO 0%, desferrioxamine 100%; activation, % at 7.5 µM (by protocol); 0.32% of 300,000 active; AID 1910;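 active = mean activation of at least 10% of the iron chelator positive control signal, with at least half of replicates also reaching 10%; inconclusive = mean and replicate majority disagree about reaching 10%; inactive = mean and most replicates under 10%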
Mot1-301 SUMO: SUMOylation pathway inhibition by Mot1-301 growth rescue. 1% of 320,000 active. S. cerevisiae Mot1-301 growth rescue, ATP luminescence, 38.5C; percent above DMSO median, 100 means doubled. growth rescue, % at 18.8 µM;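 active = every valid replicate shows activation above 250% relative to neutral control wells; inactive = the rest, any valid replicate at or below 250%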
Numbers stand for hits; 0 = inactive; ? = inconclusive; - = no result given.

SMILES	ALR inh	AI-2 QS mod	HIF activator	Mot1-301 SUMO
CN(C)c1ccc(C(=S)N2CCCCC2)cc1	0	0	0	0
CCOC(=O)[C@H]1[C@H]2COc3ccc(Br)cc3[C@@H]2N2C(=O)CN(Cc3ccc(F)cc3)C(=O)[C@@]12C	0	-	-	0
CCOc1ccc2c(c1)nc(SCC(=O)c1ccc(Br)s1)n2C	0	0	0	0
COc1cccc(C(=O)OCCNC(=O)c2cccnc2)c1	0	0	0	0
O=C(NC1CC(=O)N(c2ccc(Cl)cc2)C1)C1CC1 (stereo unspecified)	0	0	0	0
Cc1ccc(NC(=O)CSCC(=O)Nc2ccccc2C(=O)N2CCCCC2)cc1	-	0	0	0
Nc1c(-c2ccc(Cl)cc2)cnn1-c1cccc([N+](=O)[O-])c1	0	0	0	0
CCC(=O)c1ccc(N2CCN(C(=O)c3ccc(Br)cc3)CC2)c(F)c1	-	0	86	0
COc1ccc(C)cc1Nc1c2c(nc3ccccc13)CCC2	?	0	0	0
CCCC(C)NC(=O)COC(=O)c1cccc(NS(C)(=O)=O)c1 (stereo unspecified)	0	0	0	0
Cc1ccc(C(=O)N[C@H](C(=O)NC2CCCCC2)C(C)C)cc1	-	-	-	0
O=C(CCn1c(=O)[nH]c2ccsc2c1=O)NCc1ccc(F)cc1	0	0	0	450.9
Cn1c(CNC(=O)CNC(=O)Cc2ccccc2)cc(=O)n(C)c1=O	0	0	0	0
CCOc1ccc2oc(C(=O)N(CCOC)c3c(N)n(CC(C)C)c(=O)[nH]c3=O)c(C)c2c1	0	-	-	0
CCN(CCCNC(=O)CCNC(=O)Cn1cnc2ccccc2c1=O)c1cccc(C)c1	99.3	0	0	0
CN1C(=O)NC(c2ccc(O)cc2)C2=C1CN(c1ccc(O)cc1)C2=O (stereo unspecified)	98.7	0	0	0
O=S(=O)(NNc1ccc(F)cc1F)c1cccc(Cl)c1	98	0	0	0
c1ccc2c(c1)N1CCN=C1N2CCN1CCCCC1	0	0	0	0
CC(=O)C1=C(O)C(=O)N(c2ccc(O)cc2)C1c1cccc([N+](=O)[O-])c1 (stereo unspecified)	83	0	0	0
CCOC(=O)c1cc(CC)sc1NC(=O)c1ccc([N+](=O)[O-])c(N2CCOCC2)c1	-	0	0	371
O=C(CCn1c(=O)oc2ccccc21)N1CCN(c2ccc(F)cc2)CC1	97	0	0	0
CCOC(=O)C1=C(c2ccccc2)NC(=O)NC1c1ccc(N(C)C)cc1 (stereo unspecified)	99.0	0	0	0
Cc1ccc(N(CC(O)CN2CCCCC2)S(=O)(=O)c2ccc(C)cc2)cc1 (stereo unspecified)	0	0	0	0
O=C(CSc1ccccc1C(=O)N1CCN(c2ccc([N+](=O)[O-])cc2)CC1)N1CCCC1	0	-	-	0
COc1cc(C=C2C(=O)c3ccccc3C2=O)cc(OC)c1OC	97	0	0	0
SMILES	ALR inh	AI-2 QS mod	HIF activator	Mot1-301 SUMO
CCCn1c(SCC(=O)N2CC(=O)Nc3ccccc32)n[nH]c1=O	0	-	-	0
O=C(COc1cccc(C(F)(F)F)c1)N1CCN(c2ccccc2O)CC1	98	0	0	0
CCC(C(=O)Nc1ccccc1N1CCCC1)c1ccccc1 (stereo unspecified)	98	0	0	0
CCc1ccc(Nc2ccc3nonc3c2[N+](=O)[O-])cc1	0	0	0	0
COc1cc(-c2nc3ccc(C)cn3c2Nc2ccc3c(c2)OCCO3)ccc1O	91.1	0	0	0
CC1=CC(C)(C)N2C(=O)C(=Nc3ccc(O)cc3)c3cccc1c32	97	0	0	0
O=C(N/N=C/c1cc(Br)ccc1O)c1cccc(N2CCCC2=O)c1	0	0	42	0
S=c1[nH]nc(Nc2cccc3ccccc23)s1	97.4	0	0	0
COc1cccc(COc2cc3ccccc3nc2C)c1	0	-89	0	0
O=C(CSc1nncs1)Nc1ccc(N2CCCCC2)cc1	98.4	-	-	0
COc1ccc2nc(NC(=O)C3CCN(S(=O)(=O)c4cccnc4)CC3)sc2c1	-	?	0	0
Cc1csc(NC(=O)CSc2nncc(=O)n2N)n1	98	0	0	0
CC(=O)NC1=C(Nc2ccc(N(C)C)cc2)C(=O)c2ccccc2C1=O	100.0	0	0	0
Cn1ccc(NC(=O)c2ccc([N+](=O)[O-])cc2)n1	0	-	-	0
CCc1c(O)nc(SCC(=O)Nc2cc(C)on2)n(-c2ccccc2)c1=O	97	0	0	0
Oc1cccc(Nc2nc(-c3ccccc3Cl)nc3ccccc23)c1	88	0	0	0
COc1cccc(N=c2oc3cc(O)ccc3cc2C(=O)NCC2CCCO2)c1 (stereo unspecified)	0	0	0	0
COc1cc2c(cc1OC)C(C(=O)Nc1ccc(F)c(Cl)c1)CC(=O)N2 (stereo unspecified)	0	0	0	0
O=C(O)c1cccc(N/N=C/c2cccc3ccccc23)c1	99	0	0	0
